# Source: ChEMBL document CHEMBL3988442, “University of Dundee, Small-Polar-MMV Screening Library” (2021)
# Screen size: about 48,000 compounds; about 13,000 (27%) showed an effect of 50% or more. The list shows a part of the results.
# System: Wolbachia pipientis
# Test: Anti-Wolbachia Cell-Based Screen
# Assay type: functional
# Design: scale not given: in the data most compounds retested in dose-response had high values
# Settings: 5 µM
row,Compound,Percent Effect
1,CSc1nc(C2CC2)nc(C)c1C(=O)NCc1cc(C)on1,-0.6929%
2,CC(C)c1ccc(O)c(C(=O)NC2CCN(c3ncccn3)CC2)c1,6.653%
3,Cc1nn(C)c(C)c1CC(=O)N1CCCC(n2ccnc2)C1 (configuration not stated),-6.925%
4,O=C(COCC(F)(F)C(F)F)N1CCC2(CCCN(CCO)C2=O)C1 (configuration not stated),-15.14%
5,COc1ncc(NCc2csc(-c3ccco3)n2)cc1C(N)=O,-5.121%
6,O=C(NCc1ccc(F)cc1)NCC(O)(c1cccs1)C1CC1 (configuration not stated),0.4051%
7,CN1C(=O)C(c2ccccc2)CC12CCN(CCO)CC2.O=C(O)C(F)(F)F (configuration not stated),95.45%
8,Cc1noc([C@@]23CCO[C@@H]2CCN(CC2CCOCC2)C3)n1.O=C(O)C(F)(F)F,-22.2%
9,CC(CO)(NC(=O)Nc1nnc(C2CC2)s1)C1CCCCC1 (configuration not stated),-9.055%
10,CN(C)C(=O)N1CCc2c(nnn2C)C1COCC1CC1 (configuration not stated),-5.702%
11,CCC(CC)(CNC(C)=O)NC(C)c1ccccc1 (configuration not stated),1.082%
12,CCOc1ccc(NC(=O)NC2CCc3[nH]ncc3C2)cn1 (configuration not stated),-9.557%
13,COc1nn(C)cc1C(=O)N1CCC(c2nnc(C(C)C)o2)CC1,80.59%
14,COCCn1nc(C(=O)N2CCOCC2C)ccc1=O (configuration not stated),3.322%
15,Cn1cc(C(=O)N[C@H]2CN(Cc3nccs3)[C@@H]3CCCO[C@H]23)cn1.O=C(O)C(F)(F)F,-3.983%
16,CCSc1ccc(C(=O)N2CC[C@](O)(CC)[C@H](O)C2)s1,107.9%
17,OCCn1nccc1C1CCN(CCCOc2ccc(F)cc2)CC1,-1.646%
18,CN(CC(=O)N1CCC(Cc2cccc(C(N)=O)c2)C1)C1CCCC1 (configuration not stated),-18.46%
19,O=c1oc(-c2ccccc2)nn1CN1CCC(N2CCCCC2)CC1,-11.85%
20,COCC(O)CN(C)c1ccnc2cc(Br)ccc12 (configuration not stated),92.3%
21,O=C(NCC1CCCO1)c1nc2c(s1)CCCN2Cc1ccccc1 (configuration not stated),98.1%

row,Compound,Percent Effect
1,Cc1c[nH]c(C(=O)N2CCn3nc(C(=O)NC4CC4)cc3C2)n1,-2.025%
2,Cc1noc(C2CCCCN2C(=O)NCc2ccco2)n1 (configuration not stated),91.67%
3,CCCc1nccn1-c1cccc(C(C)O)c1 (configuration not stated),0.8056%
4,OC(CN(Cc1ccccc1)Cc1ccon1)c1ccco1 (configuration not stated),27.39%
5,CCc1ccc(C2CC(=O)Nc3cc(OC)c(NS(C)(=O)=O)cc32)o1 (configuration not stated),82.49%
6,COc1cccc(-c2ccc3nc(C4CCN(C(C)=O)CC4)nn3c2)c1,108.3%
7,O=C(NCC1CCS(=O)(=O)C1)c1ccco1 (configuration not stated),88.86%
8,NCc1csc(CCc2ccccc2)n1,-7.942%
9,CS(=O)(=O)CCCN(CCc1cccc(F)c1)C1CC1,89.73%
10,NC(=O)C1CCN(CCc2ccc(NCc3ccoc3)cc2)CC1,-9.363%
11,CCCC(C)CN1CCC(n2cc(C3CCCC3)nn2)CC1 (configuration not stated),0.2453%
12,CN(Cc1ccsc1)C(=O)c1cccc(S(=O)(=O)NC(C)(C)C)c1,0.007999%
13,CCNC(=O)[C@@H]1C[C@@H](n2cc(CC3CCCCC3)nn2)CN1,1.299%
14,Cc1cc(C)n(NC(=O)c2ccc(Cl)cc2Cl)c(=O)c1,111.9%
15,CN(Cc1cc(Br)cn1C)C(=O)c1ccon1,-0.2013%
16,CNC(=O)COc1ccc(CNc2cncc(-n3cccn3)n2)cc1,94.6%
17,CCOc1cccc(CCNC(=O)Cc2cccc(O)c2)n1,19.48%
18,O=C(c1ccncc1)N1CCc2ncnc(C3CCOC3)c2CC1 (configuration not stated),1.428%
19,CC(C)n1nc(CN(C)C)c2c1CN(C(=O)CC1CC1)CC2.O=C(O)C(F)(F)F,-12.31%
20,CC(=O)N1Cc2ccccc2CC1C(=O)Nc1cc(C)ccn1 (configuration not stated),-13.21%
21,O=C(NC1CC1)C1CN(C(=O)c2cnccn2)C1,-10.02%

row,Compound,Percent Effect
1,CCOc1ccc(Cl)c(C(=O)N2CCN(c3cnccn3)CC2)n1,0.9998%
2,Cc1cc(CNc2ccc(C(=O)N3CCCC(C)C3)cc2C)no1 (configuration not stated),0.152%
3,Cc1ccc(C2C3=C(COC3=O)Nc3[nH]nc(C)c32)cc1C (configuration not stated),8.246%
4,Cc1noc(C)c1CN1CCN(CCN(C)C)c2ncccc2C1.O=C(O)C(F)(F)F.O=C(O)C(F)(F)F.O=C(O)C(F)(F)F,0.7067%
5,Cc1ccc(C2CCCN2CC(=O)N(CCC#N)c2ccccc2)cc1 (configuration not stated),5.667%
6,COc1ccccc1-c1noc(CN2CCCC2Cn2cccn2)n1 (configuration not stated),-4.509%
7,Cc1ncsc1C(=O)NCCCN1CCCCCC1=O,91.19%
8,Cc1cc(-c2nnn(CCC(N)=O)n2)ccc1F,-8.55%
9,CCN1CC(COC(C)(C)C)Oc2ccncc2S1(=O)=O (configuration not stated),103.5%
10,CCC(NC(=O)c1cc(CC(C)C)nn1C)c1cc(C)ccn1 (configuration not stated),6.008%
11,O=C1OCCN1CCSc1nnnn1C1CCOCC1,4.471%
12,CN(C)C(=O)c1ccc2c(c1)N(C)C(CC(=O)NC(C)(C)CO)CO2 (configuration not stated),-1.046%
13,CSc1ccc(C2CC(=O)Nc3c2c(=O)[nH]c2ncnn32)cc1 (configuration not stated),-5.097%
14,O=C(N[C@@H]1CCNC[C@H]1O)c1ccccc1OC(F)(F)C(F)F,-13.38%
15,CCN1CCOC(CNCc2ccc(C)s2)C1 (configuration not stated),96.42%
16,O=C(O)C(F)(F)F.O=C(c1ccco1)N1CCOCC2(CCN(C3CCOCC3)C2)C1 (configuration not stated),7.241%
17,CC(=O)c1cc(CC(=O)NCc2c(F)cccc2F)cs1,-9.682%
18,CC(C)c1nccn1CCCNC(=O)c1ccc(-c2ccncc2)nc1,3.275%
19,N#Cc1cccc(NC(=O)N[C@H](CO)c2ccccc2)c1,-16.24%
20,COc1ccc(-n2ncc(C(=O)NCC3COC(C)(C)O3)c2N)cc1 (configuration not stated),-3.479%
